Assay outcomes: PubChem, several laboratories
A selection: hits, their analogues and other compounds. The true share with any hit is near 5.4%.
CSC inhib – cancer stem cell viability inhibitors, primary screen, luminescence; inhibition, % at 7.5 µM; cancer stem cell-like cells viability; AID 2717, 2010; 1.1% of 300,000 active; in the data active = inhibition above about 75%; inconclusive = no clear call, values can overlap the other calls; tested in HMLE shEcad cells
ALR H2O2 inh – inhibitors of human ALR sulfhydryl oxidase, primary screen, biochemical, H2O2 detection, HRP-luminol luminescence, single point; inhibition, % (concentration not given with the values); 3.8% of 290,000 active; AID 485317, 2010; purified ALR, DTT oxidation; FAD-linked sulfhydryl oxidase ALR (Homo sapiens), P55789;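 active = mean replicate inhibition above about 79%, with every replicate also reaching it, limit read from the data; inconclusive = only one of the two criteria met; inactive = mean below limit and not every replicate reaching it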
PP5 inh – PP5 phosphatase inhibitors, primary screen, biochemical, fluorescence | purified PP5c, OMFP substrate fluorescence | inhibition, % at 6.7 µM | 0.18% of 320,000 active | AID 1987, 2009;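 active = inhibition above the campaign's mean inhibition across all tested compounds plus 3 SD, cut at about 9.5% in these data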
Target sequence (P53041 whole entry, looked up): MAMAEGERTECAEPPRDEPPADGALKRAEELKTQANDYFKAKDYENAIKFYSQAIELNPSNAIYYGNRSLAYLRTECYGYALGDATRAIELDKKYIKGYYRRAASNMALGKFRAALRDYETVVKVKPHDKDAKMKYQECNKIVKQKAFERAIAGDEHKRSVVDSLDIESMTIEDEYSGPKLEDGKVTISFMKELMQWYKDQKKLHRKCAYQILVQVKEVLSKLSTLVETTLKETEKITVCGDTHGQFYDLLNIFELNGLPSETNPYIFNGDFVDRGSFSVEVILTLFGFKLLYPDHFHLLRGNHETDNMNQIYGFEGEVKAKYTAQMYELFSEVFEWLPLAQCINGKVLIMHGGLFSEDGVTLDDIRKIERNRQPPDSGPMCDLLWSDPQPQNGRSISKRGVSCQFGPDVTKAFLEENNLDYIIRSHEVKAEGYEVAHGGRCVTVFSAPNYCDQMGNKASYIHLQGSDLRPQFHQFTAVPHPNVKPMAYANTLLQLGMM
PP1 counter – PP1-alpha phosphatase inhibitors, primary screen, counter-screen for PP5 inhibitor project, biochemical, fluorescence, OMFP substrate, single point; purified PP1alpha; inhibition, % at 6.7 µM; 0.9% of 320,000 active; AID 2235, 2010;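 active = inhibition above the mean inhibition of all tested compounds plus 3 SD, computed separately for each screening campaign, cut at about 15% in these data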
Calb FLC – C. albicans growth inhibition with fluconazole, primary screen, CaCi-2 strain, Alamar Blue fluorescence; growth inhibition, % (test concentration not listed); 0.57% of 300,000 active; AID 1979, 2009; C. albicans CaCi-2 (fluconazole-resistant clinical isolate) + fluconazole, 48 h;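 active = growth inhibition above about 58% in most replicates, limit read from the data, passing the limit was not always enough; inconclusive = exactly half the replicates above a set limit; inactive = most replicates below a set limit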;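 also: all wells also contain fluconazole at 8 µg/ml as a sub-toxic cotreatment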
Hits are given with their value; i = inactive; ? = inconclusive; nt = not tested or not shown.

SMILES	CSC inhib	ALR H2O2 inh	PP5 inh	PP1 counter	Calb FLC
Cc1[nH][nH]c(=O)c1C(c1ccc(O)c(Br)c1)c1c(C)[nH][nH]c1=O	i	i	i	i	i
Cc1ccccc1C(=O)Nc1ccc2c(c1)CCCN2C(=O)c1cccs1	i	i	i	i	i
O=C(CSc1ncnc2nc[nH]c12)Nc1nnc(SCc2ccc(Cl)c(Cl)c2)s1	93	i	i	i	?
O=C(NC1CCCCCCC1)C1CCCN(S(=O)(=O)c2cnc[nH]2)C1 (stereo not drawn)	i	95	i	i	i
Cc1ccc(/C=C2\SC(N3CCCC3)=NC2=O)cc1	i	nt	i	i	i
N#Cc1ccsc1NC(=O)CN1CCN(c2ccccc2O)CC1	i	99	i	i	i
COc1ccc(-c2c(-c3ccc(O)cc3O)n[nH]c2C)cc1OC	nt	88	i	i	?
Cc1ccc(NC(=S)NCCCN2CCOCC2)cc1C	i	98	i	i	i
COc1ccc(C(=O)NC2CC3CCCC(C2)N3CC(C)C)cc1 (stereo not drawn)	i	i	i	i	i
Cc1onc(-c2ccccc2)c1C(=O)NC(=S)NNC(=O)c1ccco1	i	i	i	i	i
O=C(N/N=C\c1c(O)ccc2ccccc12)c1cncc(Br)c1	98	i	i	i	82
Cc1ccc(S(=O)(=O)N2CCOCC2)cc1NC(=O)CNCc1ccccn1	i	i	i	i	i
O=C(NNc1ccccc1)C(=O)NNS(=O)(=O)c1ccc(CCCl)cc1	105	99	i	i	86
COC(=O)C(Cc1ccccc1)NC(=O)c1ccc(NS(=O)(=O)c2ccc3[nH]c(=O)[nH]c3c2)cc1 (stereo not drawn)	i	i	i	i	nt
C/C(=N\NC(=O)c1cc(-c2cccnc2)nc2ccccc12)c1ccc(O)cc1O	100.0	i	i	i	?
COC(=O)c1sc(-c2ccc(Cl)cc2)cc1NC(=O)CSCC(=O)O	i	i	i	i	i
O=C(c1ccc(S(=O)(=O)N2CCC(c3nc4ccccc4[nH]3)CC2)cc1)N1CCOCC1	i	nt	i	i	i
CC[C@H]1CC2CN3CCc4c([nH]c5c([C@H]6C[C@H]7[C@H](CC)CN(C)[C@@H](Cc8c6[nH]c6ccccc86)[C@H]7C(=O)OC)c(OC)ccc45)C(C(=O)OC)(C2)C13	102.6	i	i	i	i
Cc1ccc(Cn2c(S(=O)(=O)O)nc3ccccc32)cc1	i	i	i	i	i
CCCc1ccc2oc(C(=O)N3CCC[C@H]3CO)c(C)c2c1	i	i	i	i	i
Cc1ccc2sc(N(CCCN(C)C)C(=O)c3ccc(S(=O)(=O)N(C)Cc4ccccc4)cc3)nc2c1C	i	i	i	17	i
C/C(=N\Nc1ccc2nncn2n1)c1ccco1	i	i	i	i	i
O=C(NNS(=O)(=O)c1cc(Cl)cc(Cl)c1)c1sccc1-n1cccc1	i	87.9	i	i	i
CCOC(=O)N1CCC(NC(=O)CS(=O)Cc2nc(-c3ccc(OC)c(OC)c3)oc2C)CC1 (stereo not drawn)	i	100	i	i	i
O=C(NNC(=O)c1cc(-c2ccc(Cl)c(Cl)c2)nc2ccccc12)Nc1ccccc1	92.2	i	i	i	i
SMILES	CSC inhib	ALR H2O2 inh	PP5 inh	PP1 counter	Calb FLC
Oc1ccc(Br)cc1-c1cc(-c2ccccc2)n[nH]1	120	i	i	i	i
O=C1NC(c2ccccc2)(C(F)(F)F)C(=O)N1Cc1cccnc1 (stereo not drawn)	i	nt	i	i	i
Cc1ccc(CNC(=O)c2cc3c(=O)n4ccccc4nc3n(Cc3ccco3)c2=N)cc1	i	i	i	i	i
CN1CCN(S(=O)(=O)c2ccc(N3CCN(c4ccc(O)cc4)CC3)c([N+](=O)[O-])c2)CC1	i	98	i	i	i
CC(c1ccc(Cl)cc1)n1c(-c2ccc3ccccc3n2)n[nH]c1=S (stereo not drawn)	i	i	i	i	79
Nn1c(SCC(=O)Nc2cc(C(F)(F)F)ccc2Cl)nncc1=O	i	i	i	i	i
Cc1ccc(NC2=C(Cl)C(=O)OC2OC(=O)c2ccco2)cc1C (stereo not drawn)	i	91	i	i	i
CCN(CC)S(=O)(=O)c1cccc(-c2csc(C)n2)c1	i	97	i	i	i
COc1cccc(/C=N/N2CCOCC2)c1O	i	i	i	i	i
CCCCCCCCCCCCN1[C@@H](CC(=O)OC)c2cc(C(F)(F)F)ccc2S1(=O)=O	i	i	i	i	i
Cc1nnc(SCC(=O)Nc2ccc(Br)cn2)[nH]c1=O	i	98.9	i	i	i
CC(C)c1c(O)cc(-c2ccncc2)n(-c2ccc(Cl)cc2)c1=O	i	i	i	i	i
Cn1c(=O)c2c(ncn2CC(=O)OCC(=O)Nc2ccc(Cl)cc2)n(C)c1=O	i	i	i	i	i
COc1cc(/C=C/c2ccc3c(Br)cc(Br)c(O)c3n2)ccc1O	115.1	i	i	i	i
Cc1ccc(NC(=O)CSc2nnc(CNC(=O)c3c(F)cccc3Cl)o2)cc1	i	98.4	i	i	i
CCOC(=O)Cn1c(=O)c2c(nc3n2CCCN3CCc2ccccc2)n(C)c1=O	i	i	i	i	i
Cc1nc(NC(=O)CCCC(=O)Nc2nc(C)c(C)s2)sc1C	i	i	i	i	i
Cc1ccc(C(=O)c2ccccc2C(=O)OCC(=O)NCCc2ccccc2)cc1	nt	i	i	i	i
Cc1ccc(S(=O)(=O)c2ncccc2[N+](=O)[O-])cc1	i	i	i	i	108.5
CCN(CCCNS(=O)(=O)c1ccc2c(c1)oc(=O)n2C)c1cccc(C)c1	i	97.5	i	i	nt
Cn1nnnc1Sc1ncnc2scc(-c3ccc[nH]3)c12	i	94	i	i	nt
O=C1NC2=C(C(=O)c3ccccc32)C(c2ccccc2)N1 (stereo not drawn)	i	i	i	i	i
Cn1c(CN2CCOCC2)nnc1SCc1ccc(C#N)cc1	i	i	i	i	i
CC1=C(C(=O)N2CCOCC2)C(c2ccc(-c3ccccc3)cc2)NC(=S)N1 (stereo not drawn)	i	i	i	i	i
COc1cccc(C=Nc2ccc3c(c2)OCCO3)c1O	i	87.4	i	i	i
SMILES	CSC inhib	ALR H2O2 inh	PP5 inh	PP1 counter	Calb FLC
C/C(CC1CC(COCC(C)C)OC1=O)=N\Nc1nc(-c2ccccc2)cs1 (stereo not drawn)	i	97.7	i	i	i
COc1nnc(-c2ccc(N3CCOCC3)c(NC(C)=O)c2)c2ccccc12	i	i	i	i	i
Cc1nnsc1-c1c(C(=O)O)c(C)nn1-c1ccc(OC(F)(F)F)cc1	i	i	i	i	i
COc1cc(SC)ccc1C(=O)Nc1c(Cl)cncc1Cl	i	76.6	i	i	i
Clc1ccc(OCCn2ccnc2)c2ccccc12	i	i	i	i	100.6
O=[N+]([O-])c1ccc(N/N=C/c2cccc(O)c2O)c(S(=O)(=O)N2CCOCC2)c1	i	i	i	i	i
CN(C)CCCNc1cc(C(C)(C)C)nc2c(-c3ccccc3)cnn12	99.5	99.0	i	i	i
Cc1ccc(-c2csc3ncnc(N4CCN(Cc5ccccc5)CC4)c23)cc1	i	i	i	i	i
CN(CC(=O)Nc1ccc(N2CCOCC2)cc1)C(=O)COc1ccccc1F	i	77.8	i	i	i
Cn1c(N2CCOCC2)c(/C=N/O)c2ccccc21	i	i	i	i	i
Cc1cc(-c2nnc(SCC(=O)Nc3nccs3)o2)no1	i	89	i	i	i
CS(=O)(=O)N1CCN(c2ccccc2NC(=O)c2ccc(-c3ccc(Br)cc3)o2)CC1	i	nt	i	i	i
O=C(O)c1ccc(NS(=O)(=O)c2cccc(C(=O)Nc3ccc(Br)cc3)c2)cc1	i	i	i	i	i
